Pf growth 48h: P. falciparum growth inhibition at 48 hours (one generation). Potency, µM (doses to about 28.7 µM), usual class: inhibitors. actives 5.9% (n = 310,000). AID 504832. P. falciparum luciferase growth in erythrocytes, 48 h
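Firefly luciferase activity from engineered P. falciparum reports growth; inhibitors lower the luminescent signal. Cultures contained 2% hematocrit erythrocytes at 0.1% final parasitemia.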
CHX counter: counter-screen for Shiga toxin inhibitors: cycloheximide protein synthesis inhibition; cell reporter, cycloheximide protein synthesis inhibition counterscreen; max response, %; actives 12% (n = 300,000); in the data active = max response mostly above about 13%, no sharp cut-off; inactive = mostly below about 14%; note: read at 38.3 µM for the half of the compounds with a filed dose
NS1 function inh: influenza NS1 inhibition | actives 0.4% (n = 270,000) | Potency, µM (highest dose often 46.1 µM) | AID 2326; calls by dose curve; note: actives are rising curves; nearly all actives have a fitted effect of over 50% in size
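In this qHTS, NS1 from influenza A is expressed in budding yeast, where it slows growth. Cells are switched from glucose to 2% galactose medium (pH 6.0, -URA), treated with compound, and growth recovery is read at OD600.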
Pf growth 96h: P. falciparum growth inhibition at 96 hours; P. falciparum luciferase reporter growth, 96 h; Potency, µM (titrated, usually from 28.7 µM), usual class: inhibitors; actives 6.9% (n = 320,000); AID 504834
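Delayed-death screen, second-generation endpoint: infected erythrocytes, 2% hematocrit, 0.05% parasitemia final; 96 hours at 37 C, 5% CO2; luciferase detection reagent; luminescence decrease equals reduced growth.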
Shiga inhibitor: inhibitors of Shiga toxin in Vero cells; Vero cells, Shiga toxin protein synthesis inhibition reporter; inhibition, % at 38.7 µM; actives 9.2% (n = 290,000); in the data active = inhibition mostly above about 28%, no sharp cut-off; inactive = mostly below about 43%
Sm TGR inh: blocks Schistosoma mansoni thioredoxin glutathione reductase; Q962Y6; purified TGR, DTNB reduction, TNB absorbance 405 nm; Potency, µM (series often up to 114 µM), hits mostly inhibitors; actives 3% (n = 360,000); AID 485364; note: nearly all actives have a fitted effect of over 60% in size
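First, TGR (20 nM dispensed) and NADPH were mixed with compound. Second, a 15 min room-temperature incubation followed. Third, further NADPH and then DTNB were added to start the reaction. Finally, TNB absorbance was monitored kinetically.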
A number is an active result; - = inactive; ? = inconclusive; . = not tested or not shown; + = active, no number; [ ] = remark or other dose. The list is not random: actives were taken first. Their share in the collection is about 21%. Unless noted, calls come from the whole dose curve; as a rule, active = well fitted curve in the direction sought with a large enough effect; inconclusive = small, poorly fitted or top-dose-only effect, or another doubt; inactive = no such curve, though single readings can be large; an effect the other way counts as inactive or inconclusive.

SMILES	Pf growth 48h	CHX counter	NS1 function inh	Pf growth 96h	Shiga inhibitor	Sm TGR inh
Cc1onc(-c2ccccc2)c1C(=O)Nc1ccc(S(=O)(=O)N2CCCC2)cc1	-	19.3	-	-	-	-
CC(NC(=O)Nc1ccc(F)cc1)c1ccc2c(c1)OCO2 (stereo unspecified)	-	-	-	-	-	-
CSc1cccc(NC(=S)N2CCC(c3ccccc3)C2)c1 (stereo unspecified)	-[0.00184 µM]	19.6	-	-	50.2	-
Cc1cccc(CNC(=O)CS(=O)(=O)c2cccc3nsnc23)c1	.	.	.	.	.	-
COc1ccc(NC(=O)/C(C#N)=C/c2ccc(C)o2)cc1	.	.	.	.	.	-
Cn1c(NC(=O)c2ccco2)c(-c2ccc(Cl)cc2)c(=O)c2ccccc21	-	-	-	.	-	-
O=C(NN1C(=O)c2ccccc2NC1c1ccccn1)c1ccc([N+](=O)[O-])cc1 (stereo unspecified)	-	-	-	-	-	-
CCOC(=O)c1cnc2c(ccc3ccccc32)c1Nc1ccccc1O	.	.	.	.	.	-
COC(=O)CSc1nnc(NC(=O)c2ccc3c(c2)OCO3)s1	-	-	-	-	-	-
COc1ccc(C2Nc3ccccc3C(=O)N2c2ccccc2)cc1Cn1cc([N+](=O)[O-])cn1 (stereo unspecified)	13.1µM	-	-	5.22µM	-	-
Cc1ccc(C(=O)N2CCc3ccccc32)o1	-	56.8	-	-	97.7	-
N#C/C(=C/c1ccc(Br)o1)C(N)=S	?	-	?	12µM	-	3.5µM
COc1cccc(C2/C(=C(/O)c3ccc4c(c3)CC(C)O4)C(=O)C(=O)N2CCCn2ccnc2)c1 (stereo unspecified)	-	-	-	-	-	-
CCCCc1ccc(NC(=S)N2CCN(c3ncccn3)CC2)cc1	-	-	-	-[5.75 µM]	-	-
CC(=O)CSc1ncnc2sc3c(c12)CCC3	-	-	.	-	-	-
N#Cc1ccccc1CSc1nc2ccc(NC(=O)c3ccccc3C(=O)O)cc2s1	-	27	-	-	79	-
Cc1ccc(N2Cc3ccccc3C2=O)cc1	-	25.5	-	-	-	-
CCn1cc(C(C)NC(=O)Nc2ccc3c(c2)OCO3)c(C)n1 (stereo unspecified)	-	-	-	?	-	-
O=C(Nc1cccnc1)Nc1ccccn1	-	-	-	-	-	-
O=C(CN1CCCCCC1)Nc1cccc2c1OCO2	-	-	-	1.04µM	-	-
O=C(/C=C/c1ccc(S(=O)(=O)N2CCOCC2)cc1)N1CCN(c2ccccc2)CC1	?	-	-	-	-	-
CCn1cc(/C=C/C(=O)Nc2ccc(C)cc2Br)cn1	-	29	-	-	+	-
O=C(CSc1ccccc1)N1CCN(S(=O)(=O)c2ccccc2)CC1	?	-	-	-	-	-
Oc1ccc(C=Nc2cccc3ncccc23)c(O)c1	-	-	-	?	-	-
O=C(/C=C/c1ccco1)N1CCN(S(=O)(=O)/C=C/c2ccccc2)CC1	?	30	?	?	-	13µM
SMILES	Pf growth 48h	CHX counter	NS1 function inh	Pf growth 96h	Shiga inhibitor	Sm TGR inh
NC(=O)c1c(NC(=O)CSc2nnc(Cc3ccccc3)n2Cc2ccco2)sc2c1CCC2	?	-	-	-	-	25µM
CSc1ccc(-c2nc(CN3CCCCC3c3cccnc3)c(C)o2)cc1 (stereo unspecified)	8.28µM	-	-	-	-	-
c1cncc(CNCCc2ccc3c(c2)OCO3)c1	-	-	-	-	-	-
O=C(CSc1nc2ccccc2c(=O)n1CCCO)NCc1ccccc1	-	-	-	-	-	-
COc1ccc(N=C2SC(CC(=O)Nc3ccccc3)C(=O)N2CC2CCCO2)cc1 (stereo unspecified)	11.7µM	-	-	?	-	-
CC(=O)Oc1ccc(C(=O)Nc2ccc3c(c2)C(=O)N(CCC(=O)O)C3=O)cc1	.	-	-	11.7µM	-	-
COc1ccc(C(=O)NCC(=O)N/N=C/C(C)=C/c2ccco2)cc1OC	-	-	-	-	-	?
CCN(C(=O)COC(=O)CCCOc1ccccc1)c1c(N)n(Cc2ccccc2)c(=O)[nH]c1=O	?	.	.	-	.	-
CC(Sc1nnc(N)s1)C(=O)Nc1ccc2c(c1)OCO2 (stereo unspecified)	?	.	.	-	.	-
COc1ccc2oc(=O)c(-c3nc(-c4ccc(C)c(C)c4)cs3)cc2c1	.	.	.	.	.	-

Assay outcomes: PubChem, National Center for Advancing Translational Sciences (NCATS)
